Results taken from PubChem BioAssay (NCI).
This is part of a sample that, as a whole, favours compounds with a hit. Of some 83,000 tested, about 20% had one in any assay.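 Each cell line was grown in a 96-well plate and treated with one concentration of compound for 48 hours. Values below 10 were considered active.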 Unmarked numbers belong to inactive results. Active and inactive are the calls of the source.

Columns and labels:
Assay in all cases: NCI-60 one-dose screen, 48 h (100 = growth as untreated, 0 = no growth, -100 = all killed)
Conditions in all cases: 10 µM unless noted
[1] = test system: BT-549 breast
[2] = test system: MDA-MB-435 melanoma
[3] = test system: SW-620 colon
[4] = test system: HCT-116 colon
[5] = test system: HCC-2998 colon
[6] = test system: KM12 colon
[7] = test system: MCF7 breast

Compound `S=c1[nH]nc2sc3ccccc3n12` has a growth [1] of 116%, a growth [2] of 118% and a growth [3] of 105%. For the same compound, the growth [4] was 102%, the growth [5] was 109% and the growth [6] was 115%.

`CCC(C)(C)C(=O)O[C@H]1C[C@@H](C)C=C2C=C[C@H](C)[C@H](CC[C@@H]3C[C@@H](O)CC(=O)O3)[C@H]21` showed a growth [1] of 84%, a growth [2] of 68.8% and a growth [3] of 61.2%. The growth [4] was 20.4%, the growth [5] was 71.9% and the growth [6] was 90.7%.

In the case of `Clc1ccc(-n2cnc3c(Cl)ncnc32)cc1Cl`, the growth [1] is reported as 90.3%, the growth [2] is reported as 99.3% and the growth [3] is reported as 78.6%. The growth [4] was 61.1%, the growth [5] was -75% (active) and the growth [6] was 95%.

With `N=c1ccn2c(n1)O[C@@H]1[C@@H](O)[C@H](CO)O[C@@H]12` the growth [1] was 83.5%, the growth [2] was 57.1% and the growth [3] was 66.5%. For the same compound, the growth [4] was 37.4%, the growth [5] was 50.2% and the growth [6] was 77.4%.

`O=C(Nc1ccncc1)C(=O)c1cn(S(=O)(=O)c2cccc(F)c2)c2ccccc12` was tested, and the growth [1] was 27.8%, the growth [2] was -1.83% (active) and the growth [3] was 21.7%. For the same compound, the growth [4] was 19.5%, the growth [5] was 66.2% and the growth [6] was 27.6%.

`CC(C)c1nc(N(C)S(C)(=O)=O)nc(-c2ccc(F)cc2)c1/C=C/[C@@H](O)C[C@@H](O)CC(=O)O` gave a growth [1] of 103%, a growth [2] of 109% and a growth [3] of 107%. It also gave a growth [4] of 98.2%, a growth [5] of 97.5% and a growth [6] of 95.8%.

With `O=C1c2nsnc2C(=O)c2c(F)c(F)c(F)c(F)c21` the growth [1] was -96.7% (active), the growth [2] was -67.9% (active) and the growth [3] was -57.3% (active). The growth [4] was -93.1% (active), the growth [5] was -22.4% (active) and the growth [6] was -44% (active).

`Cc1cc(O)c2c(c1)C[C@H]1[C@@H]3CC[C@H]4CC(=O)CC[C@]4(C)[C@H]3CC(=O)[C@]21C` was tested, and the growth [1] was 91.4%, the growth [2] was 91.1% and the growth [3] was 103%. For the same compound, the growth [4] was 77.1%, the growth [5] was 87.9% and the growth [6] was 81.2%.

In the case of `ClC1=C(Cl)C(=C2C(Cl)=C(Cl)C(Cl)=C2Cl)C(Cl)=C1Cl`, the growth [1] is reported as 107%, the growth [2] is reported as 105% and the growth [3] is reported as 102%. The growth [4] was 101%, the growth [5] was 109% and the growth [6] was 104%.

`O=C1CC(=O)N(c2ccccc2)O1` was tested, and the growth [1] was 101%, the growth [2] was 104% and the growth [3] was 101%. The growth [4] was 101%, the growth [5] was 105% and the growth [6] was 109%.

For `CCCCN(CCCC)CCCOC(=O)c1ccc(N)cc1`, the growth [1] was 82.4%, the growth [2] was -3.25% (active) and the growth [3] was 74.6%. The growth [4] was 58.4%, the growth [5] was 87.6% and the growth [6] was 103%.

`CC(=O)O[C@H]1C(=O)[C@@]2(C)C([C@H](OC(=O)c3ccccc3)[C@]3(O)C[C@H](OC(=O)[C@H](O)[C@@H](NC(=O)c4ccccc4)c4ccccc4)C(C)=C1C3(C)C)[C@]1(OC(C)=O)CO[C@@H]1C[C@@H]2O` (stereo partly specified) was tested, and the growth [1] was 30.5%, the growth [2] was -11.5% (active) and the growth [3] was 43.4%. For the same compound, the growth [4] was 7.81% (active), the growth [5] was -22.4% (active) and the growth [6] was 9.05% (active).

For `CC[C@H](C)C(=O)O[C@H]1C[C@@H](C)C=C2C=C[C@H](C)[C@H](CC[C@@H]3C[C@@H](O)CC(=O)O3)[C@H]21`, the growth [1] was 82.4%, the growth [2] was 87.8% and the growth [3] was 99.2%. The growth [4] was 51.7%, the growth [5] was 97.5% and the growth [6] was 109%.

`CCN(CC)c1ccc(C(O)C2=CC(=O)c3ccccc3C2=O)cc1` (stereo unspecified) was tested, and the growth [1] was 23.6%, the growth [3] was -42.7% (active) and the growth [7] was 9.53% (active). For the same compound, the growth [4] was -9.43% (active), the growth [5] was -60.5% (active) and the growth [6] was 1.59% (active).

`CCCCCCCCCCCCCCCCCc1nccn1CCO` gave a growth [1] of 70%, a growth [2] of 95% and a growth [3] of 61.3%. It also gave a growth [5] of 55.4% and a growth [6] of 85.6%.

Compound `O=c1ccn(C2CCCO2)c(=O)[nH]1` (stereo unspecified) has a growth [1] of 118%, a growth [2] of 103% and a growth [3] of 102%. The growth [4] was 97.2%, the growth [5] was 104% and the growth [6] was 108%.

For `N#CCCN(CCO)c1ccccc1`, the growth [1] was 91.7%, the growth [3] was 102% and the growth [7] was 93.6%. It also gave a growth [4] of 100%, a growth [5] of 129% and a growth [6] of 110%.

For `COc1ccc(/C(=C2\O[C@@H]([C@H](O)CO)[C@H]3OC(C)(C)O[C@@H]23)c2cc(OC)c(OC)c(OC)c2)cc1O`, the growth [1] was 82%, the growth [2] was -23.9% (active) and the growth [7] was 95.7%. The growth [4] was 89.3% and the growth [6] was 9.46% (active).

For `C=C1CC[C@@H]2[C@](C)(COC(C)=O)[C@H](OC(C)=O)CC[C@@]2(C)[C@@H]1CC(Nc1ccc(S(=O)(=O)Nc2cc(C)on2)cc1)C1=CCOC1=O` (stereo partly specified), the growth [1] was 27.2%, the growth [2] was 35% and the growth [3] was 14.7%. For the same compound, the growth [4] was -1.13% (active), the growth [5] was 68.3% and the growth [6] was 30.5%.

`Clc1ccc(CCC(Cn2ccnc2)Sc2c(Cl)cccc2Cl)cc1` (stereo unspecified) gave a growth [1] of 52%, a growth [2] of 53.9% and a growth [3] of 65.2%. It also gave a growth [4] of 23.2%, a growth [5] of 56.6% and a growth [6] of 51.8%.

In the case of `O=C1/C(=C/c2ccc3cccc(Cl)c3n2)SC(=S)N1CCc1ccc(O)cc1`, the growth [1] is reported as 95.2%, the growth [2] is reported as 85.5% and the growth [3] is reported as 95%. It also gave a growth [4] of 99.2%, a growth [5] of 118% and a growth [6] of 84.8%.

Compound `COc1ccc2nc3cc(Cl)ccc3c(N3CCN(c4ccnc(Nc5ccc(F)cc5)n4)CC3)c2c1` has a growth [1] of 88.3%, a growth [2] of 74.5% and a growth [3] of 89.2%. It also gave a growth [4] of 41.4%, a growth [5] of 79.5% and a growth [6] of 79.1%.

`COc1c(C)c2c(c(O)c1C/C=C(\C)CCC(=O)OCCN1CCOCC1)C(=O)OC2` was tested, and the growth [1] was 40.4%, the growth [2] was 26.2% and the growth [3] was 19.6%. The growth [4] was 14%, the growth [5] was 18.1% and the growth [6] was 27.8%.

In the case of `O=C(/C=C/c1cc2ccccc2[nH]c1=O)c1ccc(Cl)cc1`, the growth [1] is reported as 29.4%, the growth [2] is reported as 8.38% (active) and the growth [3] is reported as -19.9% (active). For the same compound, the growth [4] was 2.8% (active), the growth [5] was 10.2% and the growth [6] was -1.06% (active).

`CC(c1ccccn1)C(C)(O)C(C)c1ccccn1` (stereo unspecified) showed a growth [1] of 108%, a growth [2] of 104% and a growth [3] of 112%. For the same compound, the growth [4] was 108%, the growth [5] was 104% and the growth [6] was 105%.

For `O=C(OCCBr)c1ccc(Cl)c([N+](=O)[O-])c1`, the growth [1] was 107%, the growth [3] was 103% and the growth [7] was 44.7%. The growth [4] was 92.4%, the growth [5] was 42.9% and the growth [6] was 63.1%.

Work on `O=C(c1ccccc1)c1ccco1` yielded a growth [1] of 97.8%, a growth [3] of 110% and a growth [7] of 93.2%. The growth [4] was 102% and the growth [6] was 107%.

With `CCCCCCOc1ccc(/C=N/NC(N)=S)cc1` the growth [1] was -5% (active), the growth [3] was 23.3% and the growth [7] was 56.6%. The growth [4] was 33.6%, the growth [5] was 72.1% and the growth [6] was 48.9%.

With `Clc1ncn[nH]1` the growth [1] was 105%, the growth [2] was 96.9% and the growth [3] was 111%. The growth [4] was 108%, the growth [5] was 89.8% and the growth [6] was 101%.

With `C=CC1=C(C(=O)O)N2C(=O)[C@@H](NC(=O)/C(=N\O)c3csc(N)n3)[C@H]2SC1` (stereo in doubt) the growth [1] was 118%, the growth [2] was 109% and the growth [3] was 106%. For the same compound, the growth [4] was 105%, the growth [5] was 105% and the growth [6] was 112%.

With `CCN(CC)CCCCNc1c2ccccc2[n+](C)c2c1[nH]c1ccccc12` the growth [2] was -77.1% (active), the growth [3] was -7.04% (active) and the growth [7] was -7.18% (active). The growth [4] was 0.472% (active), the growth [5] was -56.4% (active) and the growth [6] was -12.9% (active).

With `CO[C@H]1CC(O[C@@H]2/C(C)=C/C[C@@H]3C[C@@H](C[C@]4(CC[C@H](C)[C@@H](C5CCCCC5)O4)O3)OC(=O)[C@@H]3C=C(C)/C(=N/O)[C@H]4OC/C(=C\C=C\[C@@H]2C)[C@]43O)O[C@@H](C)C1O` (stereo partly specified) the growth [1] was -88.3% (active), the growth [2] was -86.1% (active) and the growth [3] was -73.2% (active). For the same compound, the growth [4] was -95.6% (active), the growth [5] was -78.1% (active) and the growth [6] was -88.8% (active).

With `O=C(OC[C@H]1O[C@H](OC(=O)c2cc(O)c(O)c(OC(=O)c3cc(O)c(O)c(O)c3)c2)[C@H](OC(=O)c2cc(O)c(O)c(OC(=O)c3cc(O)c(O)c(O)c3)c2)[C@@H](OC(=O)c2cc(O)c(O)c(OC(=O)c3cc(O)c(O)c(O)c3)c2)[C@@H]1OC(=O)c1cc(O)c(O)c(OC(=O)c2cc(O)c(O)c(O)c2)c1)c1cc(O)c(O)c(OC(=O)c2cc(O)c(O)c(O)c2)c1` the growth [1] was 47.4%, the growth [2] was 8.23% (active) and the growth [3] was 47.5%. The growth [4] was 11.5%, the growth [5] was 1.77% (active) and the growth [6] was 21.8%.

In the case of `CN(C(=O)c1ccccc1)N(C)C(=O)c1ccccc1`, the growth [1] is reported as 97%, the growth [3] is reported as 106% and the growth [7] is reported as 95.2%. For the same compound, the growth [4] was 100%, the growth [5] was 116% and the growth [6] was 113%.
